PTHR1 agonist – qHTS for PTHR1 Agonists: Primary Screen; Parathyroid hormone/parathyroid hormone-related peptide receptor (Homo sapiens), Q03431; HEK293 GP2 PTHR1 cells, GloSensor cAMP luminescence, 1 h; Potency, µM (highest dose often 115 µM), actives largely listed as activators; 410,000 compounds, 0.075% hits; AID 743266, 2014; also: nearly all actives have a fitted effect of over 55% in size
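HEK-293-derived GP2 cells expressing PTHR1 and a GloSensor cAMP reporter, 3,000/well, plated overnight, given luciferin plus IBMX (each 0.5 mM as added) for 1 h at 37 °C, then compound for 1 h at 37 °C. Luminescence was read after 15 min at room temperature.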
GLP1R ag – qHTS of GLP-1 Receptor Agonists. Glucagon-like peptide 1 receptor (Homo sapiens), P43220. HEK293 GLP-1R CRE-luciferase, luminescence, 4-6 h; cells express a hypersensitive GLP-1R form. Potency, µM (highest dose often 45.6 µM), hits mostly activators. 380,000 compounds, 0.007% hits. AID 624172, 2012
HEK293 tox – qHTS of GLP-1 Receptor Inverse Agonists: Cytotox Screen; HEK293 cAMP-luciferase reporter cells, luminescence, 24 h; Potency, µM (series often up to 38.3 µM), actives largely listed as inhibitors; 410,000 compounds, 0.13% hits;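 also: loss of luciferase light is scored as toxicity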
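Luminescence readout: signal drop marks cytotoxicity. Plated cells grew 12 h at 37 °C, 5% CO2, received 23 nL compound for 24 h, then got luciferase reagent, read after 12 min at RT.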
RGS4 inhibitor – Inhibitors of Regulator of G Protein Signaling (RGS) 4: qHTS. Transcreener GDP fluorescence polarization, RGS4-accelerated GTP hydrolysis. Potency, µM (doses to about 114 µM), hits mostly inhibitors. 390,000 compounds, 0.039% hits. AID 504845, 2011; also: nearly all actives have a fitted effect of over 75% in size
Target sequence (P49798 whole entry, looked up): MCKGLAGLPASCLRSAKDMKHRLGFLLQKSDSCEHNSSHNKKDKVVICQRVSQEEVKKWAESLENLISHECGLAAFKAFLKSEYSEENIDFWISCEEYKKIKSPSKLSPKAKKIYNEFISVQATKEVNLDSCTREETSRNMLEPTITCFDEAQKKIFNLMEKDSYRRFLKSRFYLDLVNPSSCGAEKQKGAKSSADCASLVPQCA
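MLSMR compounds (23 nl, pin-transferred) preincubated 10 min at room temperature with a 500nM (2x) first reagent, then RGS4 at 900nM (2x) plus Transcreener GDP mix added; fluorescence polarization (620/688 nm) read before and after 90 min at 30 °C.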
GLP1R inv ag – qHTS of GLP-1 Receptor Inverse Agonists (Inhibition Mode); Potency, µM (highest dose often 38.3 µM), actives largely listed as inhibitors; Glucagon-like peptide 1 receptor (Homo sapiens), P43220; HEK293 GLP-1R CRE-luciferase, luminescence, 24 h; GLP-1R form is constitutively active; 410,000 compounds, 1.6% hits; also: nearly all actives have a fitted effect of over 55% in size
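Using stably transfected HEK293 (constitutively active GLP-1R, cAMP-luciferase reporter), compounds were incubated 24 hr and luciferase measured by luminescence.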
Numbers stand for hits; i = inactive; ? = inconclusive; nt = no result shown. Shown are actives, neighbours in structure and some others; about 1.7% of the full set was active somewhere. Calls follow the shape of the dose curve; as a rule, active = well fitted curve in the direction sought with a large enough effect; inconclusive = small, poorly fitted or top-dose-only effect, or another doubt; inactive = no such curve, though single readings can be large; an effect the other way counts as inactive or inconclusive.

SMILES	PTHR1 agonist	GLP1R ag	HEK293 tox	RGS4 inhibitor	GLP1R inv ag
CCOC(=O)c1ccc(NC(=O)CSc2cc(=O)n(CC)c3ccccc23)cc1	i	nt	i	i	i
O=[N+]([O-])c1c(Cl)c(Cl)c(Cl)c(Cl)c1Cl	i	i	i	i	i
COc1cc([C@@H]2c3cc4c(cc3[C@@H](O[C@@H]3O[C@@H]5CO[C@@H](C)O[C@H]5[C@H](O)[C@H]3O)[C@H]3COC(=O)[C@H]23)OCO4)cc(OC)c1O	i	i	?	i	2.8µM
CCCN(CCC)c1nc(NC2CCN(C(=O)OCC)CC2)nc(OC)n1	i	i	?	i	2.8µM
Oc1ccccc1/C=N/NP(=S)(c1ccccc1)c1ccccc1	i	i	i	i	?
NCCc1c[nH]c2ccccc12	i	i	i	i	i
COc1ccccc1N1CCN(Cc2ccc(Br)cc2)CC1	i	i	i	i	10µM
O=c1c2ccccc2nc(-c2cccs2)n1-c1ccccc1	i	i	i	i	2µM
Cc1nc2ccccc2c(=O)n1-c1cccc(O)c1	i	i	i	i	i
c1ccc(N2CCN(c3nc(NCc4ccco4)c4ccccc4n3)CC2)cc1	i	i	?	i	7.1µM
O=C(NCC1CCCO1)c1cccc2c1C(=O)c1ccc(N3CCC(Cc4ccccc4)CC3)cc1S2(=O)=O (configuration not stated)	i	i	i	i	?
CCCCc1ccc2[nH]cc(CCN)c2c1	i	i	?	i	10µM
COc1ccc2sc(-c3ccc(SC)cc3)c(-c3ccc(O)cc3)c2c1	i	i	?	i	5.6µM
O=C1C=CC(=O)C2C1C1(Cl)C(Cl)=C(Cl)C2(Cl)C1(Cl)Cl (configuration not stated)	i	i	?	i	3.2µM
NC(N)=Nc1ccc2[nH]c3c(c2c1)C[C@@]1(O)[C@H]2Cc4ccc(O)c5c4[C@@]1(CCN2CC1CC1)[C@H]3O5	i	i	i	24µM	i
Cc1ccc([C@H]2C[C@@H](n3cc(C4CC4)nn3)[C@H](O)CN2Cc2cccs2)cc1	i	i	i	nt	?
O=c1[nH]c2ccccc2n1C1CCN(Cc2ccc(-c3nc4ccccc4nc3-c3ccccc3)cc2)CC1	i	i	?	nt	?
O=c1c2ccccc2nc(/C=C/c2ccc(O)cc2)n1-c1cccc(O)c1	i	i	i	i	i
CN(N=O)c1ccc(O)c(O)c1	nt	nt	nt	6µM	nt
O=c1[nH]c2ccccc2n1C1CCN(Cc2ccc(-c3nc4ccc(F)cc4nc3-c3ccccc3)cc2)CC1	i	i	?	nt	4.5µM
C[C@H](CO)N1C[C@H](C)[C@H](CN(C)C(=O)N[C@H](C)c2ccccc2)OCc2ccccc2-c2c(n(C)c3ccccc23)C1=O	i	i	i	nt	?
CSc1ccc(C(=O)C2CCCN(Cc3cnc(SC)nc3)C2)cc1 (configuration not stated)	i	i	i	i	?
Cc1ccc(-c2nc3ccccc3c(=O)n2-c2cccc(O)c2)cc1	i	i	i	i	1.8µM
FC(F)(F)c1ccc2c(c1)nnn2C1CCN(Cc2nnnn2Cc2ccccc2)CC1	i	i	i	i	?
CCCCCCN1C[C@@H](n2cc(C3CC3)nn2)[C@H](O)C[C@@H]1c1ccc(C)cc1	i	i	?	nt	4µM
SMILES	PTHR1 agonist	GLP1R ag	HEK293 tox	RGS4 inhibitor	GLP1R inv ag
COc1ccc(CCNCc2ccc(SC)cc2)cc1	i	i	i	i	i
C/C(=N\NP(=S)(c1ccccc1)c1ccccc1)c1ccc(O)cc1O	i	i	i	i	11µM
Cc1ccc(Cn2nnnc2CN2CCC(n3nnc4cc(C(F)(F)F)ccc43)CC2)cc1	i	i	i	i	10µM
COc1cccc(/C=N/Nc2ccc([N+](=O)[O-])cc2)c1O	i	i	?	i	1.8µM
COC(=O)c1ccc(-n2c(C)nc3ccccc3c2=O)cc1	i	i	i	i	i
CCN(CC)CCNC(=O)c1cc2c(-c3ccc(Cl)cc3)nn(C)c2s1	i	i	?	i	5.6µM
Cc1oc(-c2cccc(Cl)c2)nc1CN1CCCC(C(=O)NC(C)c2ccc3c(c2)OCCO3)C1 (configuration not stated)	i	i	?	i	?
COc1ccc(CNS(=O)(=O)c2cc3c(cc2C)N(C)CCO3)cc1	i	i	i	i	7.9µM
Cc1ccc(Cl)cc1N1CCN(C(=O)C2CCCN(S(=O)(=O)c3ccc(Br)s3)C2)CC1 (configuration not stated)	i	nt	i	i	?
NCCCNCCSP(=O)(O)O	nt	i	nt	i	nt
COc1ccc(-n2c(O)c(/C=N/NS(=O)(=O)c3cccc([N+](=O)[O-])c3)c3ccccc3c2=O)cc1OC	i	i	i	i	i
O=c1c2ccccc2nc(-c2ccccc2Cl)n1-c1cccc(O)c1	i	i	i	i	0.89µM
CCCN(CCC)C(=O)CC(c1ccccc1)c1cc(Br)ccc1O (configuration not stated)	i	i	?	i	?
Oc1ccc2c3c1O[C@H]1c4oc5ccccc5c4C[C@@]4(O)C(C2)N(CC2CC2)CC[C@]314	nt	nt	nt	i	nt
O=C(Nc1nc2c(s1)CCCCCC2)Nc1ccc(F)cc1F	i	nt	i	i	i
O=C1NC(=O)C(=Cc2ccccc2OCCOc2ccc([N+](=O)[O-])cc2)C(=O)N1	i	i	?	?	10µM
CCN(c1ccccc1)S(=O)(=O)c1ccc(C(=O)NC2CCN(Cc3ccccc3)CC2)cc1	i	i	?	i	?
OC(c1ccccc1)(c1ccc(Cl)cc1)C1CN2CCC1CC2 (configuration not stated)	i	i	?	i	1.6µM
COC(=O)c1ccc(Nc2cc(C)nc3ccc(C)cc23)cc1	i	i	?	i	10µM
COc1cc(CC(C)N)c(OC)cc1C (configuration not stated)	nt	i	nt	nt	nt
CCOC(=O)c1ccc(NC(=O)Nc2cc3c(cc2N2CCCCC2)n(CC)c(=O)n3CC)cc1	i	i	i	i	10µM
OC(c1ccccc1)(c1ccccc1)C1CN2CCC1CC2 (configuration not stated)	i	i	i	i	i
CCn1ccnc1CN1CCCC(C(=O)c2ccc(SC)cc2)C1 (configuration not stated)	i	i	13µM	i	?
Nc1cc(Cl)c2nonc2c1[N+](=O)[O-]	i	i	8.9µM	i	?

Bioassay records deposited in PubChem by National Center for Advancing Translational Sciences (NCATS).
